# Rows were chosen to be rich in hits. Some 0.96% of all compounds tested hit in one or more screens of this group.
# FAK blocker: blocks human focal adhesion kinase activity | Q05397 | AID 727 | inhibition, %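 (tested at 7 µM)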 | actives 0.84% (n = 97,000) | biochemical FAK kinase activity assay;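 further: 0% = DMSO and 100% = reference compound high control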
# Mac1 fbg enh: enhancers of human CD11b/CD18 binding to fibrinogen; actives 0.07% (n = 93,000); activation, % at 10 µM; K562 CD11b/CD18 adhesion to fibrinogen, ATPlite luminescence;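 active means 10 µM primary screen giving 50% or more activity, confirmed by 40% or more on retest at that dose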
# CD11b adhes inh: inhibitors of human CD11b/CD18 binding to fibrinogen. P05107+P11215. K562 CD11b/CD18 adhesion to fibrinogen, ATPlite luminescence; Mn2+ added to activate the integrin. inhibition, % at 10 µM. actives 0.54% (n = 93,000);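 active means primary inhibition of 50% or more at 10 µM, then 40% or more on retest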
# Phagocyt inh: macrophage phagocytosis inhibition | J774A.1 macrophage IgG-bead phagocytosis, imaging | inhibition, % at 5 µM | actives 0.07% (n = 110,000);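 active means inhibition above the mean of the plate negative controls plus 5 SD, cut at about 13% in these data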;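 further: phagocytic index as fraction of beads internalized from green versus red external bead signal; plate controls were DMSO negative control for no effect and cytochalasin-D positive control for full effect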
# TNAP act mid DEA: activates human TNAP at intermediate phosphate acceptor concentration; P05186; purified TNAP, CDP-star luminescence, 100 mM DEA, 30 min; hits give high values; scale: 0 levamisole-inhibited, 1 vehicle-only enzyme; activation factor at 20 µM; 64,000 tested, under 10 active;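 active means activation factor of at least 2 at 20 µM, relative to controls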
# Target sequence (P05186 whole entry, looked up): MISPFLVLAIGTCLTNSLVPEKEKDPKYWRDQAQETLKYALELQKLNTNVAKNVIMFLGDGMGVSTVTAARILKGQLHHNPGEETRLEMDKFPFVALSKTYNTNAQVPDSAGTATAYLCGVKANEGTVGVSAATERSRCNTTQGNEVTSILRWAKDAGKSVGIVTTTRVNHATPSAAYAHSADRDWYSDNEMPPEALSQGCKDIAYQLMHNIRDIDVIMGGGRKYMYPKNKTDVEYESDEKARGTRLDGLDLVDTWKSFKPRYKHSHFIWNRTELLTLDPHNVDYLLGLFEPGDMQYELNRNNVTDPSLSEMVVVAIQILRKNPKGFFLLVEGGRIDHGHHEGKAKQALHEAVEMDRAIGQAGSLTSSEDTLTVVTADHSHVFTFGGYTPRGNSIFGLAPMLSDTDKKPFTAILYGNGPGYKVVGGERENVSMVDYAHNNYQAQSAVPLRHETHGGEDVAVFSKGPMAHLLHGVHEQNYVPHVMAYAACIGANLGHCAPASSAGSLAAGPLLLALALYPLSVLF
# FAK inh conf: FAK (human) inhibition confirmed | FAK kinase biochemical inhibition assay | actives 28% (n = 750) | AID 794 | inhibition, % at 7 µM | shares compounds with FAK blocker
# Numbers without * were called inactive; / = no result given. Unless noted, no stated cut-off is given here; in the data, active means inhibition above about 19%; inactive means the rest.
SMILES,FAK blocker,Mac1 fbg enh,CD11b adhes inh,Phagocyt inh,TNAP act mid DEA,FAK inh conf
O/N=C/c1cc(Br)ccc1OCc1cccc(F)c1,20*,/,/,/,/,6
CCCCN=c1scc(-c2ccc3c(c2)NC(=O)CO3)n1N=C1CCCC1,4,-4,35,-1,/,/
Clc1cccc(Cl)c1CSc1nnc(-c2sccc2-n2cccc2)o1,8,-6,-7,/,/,/
O=C(c1cc2nc3c(c(C(F)(F)F)n2n1)CCc1ccccc1-3)N1CCN2CCCC2C1 (centres undefined),/,/,/,/,0.9,/
Cc1occc1-c1nnc(SCC(=O)c2cc3ccccc3oc2=O)o1,-4,3,-11,-1,0.9,/
Cc1cnc(-c2nnc(N(C)C(=O)c3ccncc3)s2)cn1,/,/,/,/,0.9,/
O=C1Nc2ccc(NS(=O)(=O)c3cccs3)c3cccc1c23,42*,-2,8,0,0.9,19*
COC(=O)CSc1cc(C)nc2ccc(OC)cc12,19*,-2,-5,2,/,1
COc1ccc2nc(-c3ccco3)c(-c3ccco3)nc2c1,67*,-3,10,0,/,3
CCOc1ccc(C(=O)Nc2ccc(S(=O)(=O)N3CCOCC3)cc2)cc1OCC,/,6,8,1,1,/
COc1ccc2c(C(=O)CN3CCN(c4ccccc4)CC3)c[nH]c2c1,0,-3,-4,-1,/,/
CCOC(=O)c1cccc2c1-c1ccccc1/C2=N/O,49*,13,18,/,0.8,26*
CC1CC(=O)Nc2ccccc2N1S(=O)(=O)c1cccc(Cl)c1 (centres undefined),/,/,/,-12,/,/
COc1ccc2noc3c2c1C(=O)c1ccccc1-3,/,/,/,/,0.8,/
c1coc(-c2nc(-c3ccco3)c(-c3ccco3)nc2-c2ccco2)c1,99*,-4,-4,-3,0.9,3
CCN(CC)c1ncnc2ccc(Br)cc12,45*,/,/,/,/,18
O=C(COc1ccccc1Cl)NCCC1=CCCCC1,/,-1,6,-8,/,/
CSc1ccccc1C(=O)Nc1ccc2c(c1)OCCO2,1,-2,-6,0,/,/
CN1c2ccccc2C(O)=C(C(=S)Nc2ccccc2)S1(=O)=O,-1,-3,7,0,/,/
COc1ccc(/C=C2\SC(=NCc3ccccc3)NC2=O)cc1,/,7,-10,/,/,/
O=[N+]([O-])c1ccc(C2Oc3ccccc3C3CC(c4ccccc4)=NN32)s1 (centres undefined),/,/,/,-2,/,/
O=C1Nc2ccc(S(=O)(=O)NCc3ccco3)c3cccc1c23,19*,/,/,/,0.9,1
CC(=O)Oc1ccc(-c2csc(Nc3cccnc3)n2)cc1,20*,-3,-9,-4,/,4
O=C(OCCN=C1NS(=O)(=O)c2ccccc21)c1cccnc1,51*,-2,-4,2,0.9,28*
CCCN(CCC)CC(=O)Nc1cccc2c1OCO2,-1,-6,-5,-1,/,/
SMILES,FAK blocker,Mac1 fbg enh,CD11b adhes inh,Phagocyt inh,TNAP act mid DEA,FAK inh conf
O=C(c1ccc2c(c1)OCO2)[C@@H]1[C@@H]2C(=O)N(C3CCCCC3)C(=O)[C@@H]2C2c3ccccc3C=CN21 (some centres undefined),9,-4,-3,0,0.9,/
O=C(COC(=O)C1CC2C=CC1C2)NCc1ccc(F)cc1 (centres undefined),/,/,/,-11,/,/
O=C(CCn1c(=O)oc2ccccc21)Nc1ccc2c(c1)OCCO2,/,/,/,/,0.9,/
Cc1cc(NC(=O)CSc2c3c(nc4ccccc24)CCC3)no1,27*,2,-1,0,0.9,9
O=c1cc(-c2ccco2)oc2c1ccc1ccccc12,26*,-2,20,2,/,22*
Nc1c(C(=O)Nc2nc3ccccc3s2)sc2nc(-c3cccs3)ccc12,49*,6,16,3,/,27*
O=[N+]([O-])c1ccc(N/N=C\c2cccn2-c2ccccc2)nc1,30*,/,/,/,/,10
O=C(COC(=O)C1CC2C=CC1C2)NCc1ccco1 (centres undefined),30*,3,-4,0,0.9,3
CC(=O)C1=C(O)C(=O)N(CCCCCC(=O)O)C1c1ccc(N(C)C)cc1 (centres undefined),-1,0,-11,5,0.9,/
COc1ccc(-c2nc(-c3cccs3)c(-c3cccs3)[nH]2)cc1OC,22*,-3,13,0,/,23*
Cc1oc(-c2ccccc2)cc1C(=O)Nc1cccc2ccccc12,26*,-1,-5,0,/,25*
O=C(Nc1ccccc1)c1ccc2nc(-c3ccco3)c(-c3ccco3)nc2c1,21*,39,-38,0,0.8,2
CSc1nc(-c2ccccc2O)nc(-c2ccccc2O)n1,/,/,/,/,0.9,/

# Screening results as filed in PubChem.
